Experimental data from PubChem BioAssay (NCATS).
Inconclusive results are not listed. Calls of active or inactive are those of the source. Unless noted, calls follow the shape of the dose curve; as a rule, active = well fitted curve in the direction sought with a large enough effect; inconclusive = small, poorly fitted or top-dose-only effect, or another doubt; inactive = no such curve, though single readings can be large; an effect the other way counts as inactive or inconclusive.

Legend:
[1] = qHTS for Inhibitors of Plasmodium falciparum (DD2) proliferation (AID 504314);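 also: parasite DNA measured by SYBR Green fluorescence after red cell lysis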
Method in brief: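 Infected RBCs, 0.3% parasitemia, 2.5% Hct; compound 72 h, 37C/5% CO2; lyse + SYBR Green I, RT overnight, dark; read ex485/em535; normalize to DMSO and artemisinin 0.29 uM.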

[2] = qHTS for Inhibitors of Plasmodium falciparum (GB4) proliferation (AID 504315); also: nearly all actives have a fitted effect of over 50% in size
Method in brief: (§1)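 Erythrocytes infected with P. falciparum line (0.3% parasitemia, 2.5% hematocrit final) incubated with compounds 72 h at 37 °C, 5% CO2; SYBR Green lysis buffer added, fluorescence read next day. Normalized to 0.29 uM artemisinin and DMSO.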

[3] = qHTS for Inhibitors of Plasmodium falciparum (7G8) proliferation (AID 504316); also: series mostly up to about 6.7 µM; nearly all actives have a fitted effect of over 65% in size
Method in brief: as §1

[4] = qHTS for Inhibitors of Plasmodium falciparum (CP250) proliferation (AID 504320)
Method in brief: as §1

[5] = qHTS for Inhibitors of Plasmodium falciparum (HB3) proliferation (AID 504318); also: nearly all actives have a fitted effect of over 60% in size
Method in brief: as §1

[6] = biological target: Tumor susceptibility gene 101 protein (Homo sapiens) (UniProt Q99816); assay: qHTS Assay for Iinhibitors of HIV-1 Budding by Blocking the Interaction of PTAP/TSG101: Hit Validation (AID 651600); also: nearly all actives have a fitted effect of over 70% in size
Tumor susceptibility gene 101 protein (Homo sapiens), sequence (Q99816 whole entry, looked up): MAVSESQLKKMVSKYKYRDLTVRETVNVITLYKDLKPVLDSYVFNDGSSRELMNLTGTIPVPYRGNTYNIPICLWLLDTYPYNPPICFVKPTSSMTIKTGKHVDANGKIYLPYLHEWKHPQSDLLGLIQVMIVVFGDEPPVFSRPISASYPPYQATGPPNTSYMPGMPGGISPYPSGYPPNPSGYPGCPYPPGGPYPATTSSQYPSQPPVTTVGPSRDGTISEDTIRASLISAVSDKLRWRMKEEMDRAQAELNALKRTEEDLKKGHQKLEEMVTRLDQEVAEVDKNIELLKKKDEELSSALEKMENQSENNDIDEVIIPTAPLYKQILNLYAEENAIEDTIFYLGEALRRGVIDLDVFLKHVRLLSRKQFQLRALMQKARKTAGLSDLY
Method in brief: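 Measuring PTAP–Tsg101 interaction by FP: protein at 10 uM and fluorescent peptide at 50 nM (final), buffer 10 mM HEPES pH 7.5 with 0.15 M NaCl, 3 mM EDTA, 0.1 mM TCEP, 0.01% Tween 20; 20 min incubation, r.t.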

[7] = biological target: Mitogen-activated protein kinase 10 (Mus musculus) (UniProt Q61831); assay: JNK3 AlphaScreen Assay (AID 530; active = well fitted curve in either direction with a large enough effect, not every such curve was filed as active;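 also: kinase came from lysate of stimulated human HepG2 cells; signal reports phosphorylation of biotinylated GST-cJun 1-79 at Ser73 with 10 µM ATP; series mostly up to about 57 µM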)
Method in brief: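 qHTS format: compounds tested as titrations against IL-1beta/TNF-alpha-activated HepG2 lysate JNK3 with biotin-GST-cJun substrate and 10 uM ATP at room temperature. Loss of anti-phospho-cJun AlphaScreen signal indicates inhibition.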

[8] = biological target: 3',5'-cyclic-AMP phosphodiesterase 4B (Homo sapiens) (UniProt Q07343); assay: qHTS Assay for Inhibitors of PDE-IV (AID 607; active = well fitted activation curve with a large enough effect in the main read-out, with a control signal flat, not every such curve was filed as active)
3',5'-cyclic-AMP phosphodiesterase 4B (Homo sapiens), sequence (Q07343 whole entry, looked up): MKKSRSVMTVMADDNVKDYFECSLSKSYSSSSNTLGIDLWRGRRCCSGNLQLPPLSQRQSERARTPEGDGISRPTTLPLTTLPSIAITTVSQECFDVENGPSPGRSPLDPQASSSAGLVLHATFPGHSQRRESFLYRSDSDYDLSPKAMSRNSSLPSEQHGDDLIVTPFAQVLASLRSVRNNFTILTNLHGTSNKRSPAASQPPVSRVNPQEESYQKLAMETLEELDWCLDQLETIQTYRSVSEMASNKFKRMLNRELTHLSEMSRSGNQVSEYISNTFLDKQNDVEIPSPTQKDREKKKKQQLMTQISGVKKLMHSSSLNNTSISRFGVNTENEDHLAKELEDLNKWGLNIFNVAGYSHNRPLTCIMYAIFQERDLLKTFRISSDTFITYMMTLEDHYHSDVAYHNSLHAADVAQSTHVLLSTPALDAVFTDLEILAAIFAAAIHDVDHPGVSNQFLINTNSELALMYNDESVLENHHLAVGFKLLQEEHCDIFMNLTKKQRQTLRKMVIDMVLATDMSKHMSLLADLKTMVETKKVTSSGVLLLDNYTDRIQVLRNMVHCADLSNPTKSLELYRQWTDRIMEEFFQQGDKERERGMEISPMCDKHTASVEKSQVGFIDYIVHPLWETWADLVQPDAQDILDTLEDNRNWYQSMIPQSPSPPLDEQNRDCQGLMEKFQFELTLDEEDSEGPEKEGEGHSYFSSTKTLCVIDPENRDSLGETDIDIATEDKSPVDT
Method in brief: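 Cell-based read-out of cAMP via a modified cyclic nucleotide-gated channel and membrane potential dye (535/590 nm) in HEK293 cells expressing PDE4 endogenously. Compounds tested up to 22.9 uM final; 100 uM RO 20-1724 reference.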

[9] = biological target: Cytochrome P450 3A4 (Homo sapiens) (UniProt P08684); assay: qHTS Assay for Activators of Cytochrome P450 3A4 (AID 885); also: nearly all actives have a fitted effect of over 65% in size
Cytochrome P450 3A4 (Homo sapiens), sequence (P08684 whole entry, looked up): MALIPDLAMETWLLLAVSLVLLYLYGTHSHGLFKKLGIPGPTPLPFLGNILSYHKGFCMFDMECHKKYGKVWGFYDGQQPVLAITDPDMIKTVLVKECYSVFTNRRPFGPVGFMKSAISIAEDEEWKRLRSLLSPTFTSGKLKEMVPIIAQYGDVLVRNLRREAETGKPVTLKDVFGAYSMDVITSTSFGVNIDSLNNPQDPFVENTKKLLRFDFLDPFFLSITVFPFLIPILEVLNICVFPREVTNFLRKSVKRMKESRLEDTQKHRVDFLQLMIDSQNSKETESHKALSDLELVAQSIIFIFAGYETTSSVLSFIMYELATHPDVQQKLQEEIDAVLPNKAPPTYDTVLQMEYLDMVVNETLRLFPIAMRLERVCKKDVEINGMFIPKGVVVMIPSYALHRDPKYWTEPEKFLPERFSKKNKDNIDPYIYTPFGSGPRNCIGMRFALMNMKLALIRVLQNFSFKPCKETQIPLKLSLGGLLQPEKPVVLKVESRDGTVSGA
Method in brief: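 Signal was normalized against complete inhibition by 57 uM ketoconazole. The reaction used 20nM CYP3A4 with 25uM Luciferin-PPXE, 10-min compound preincubation and a 60-min NADPH-supported step at RT.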

[10] = biological target: Cytochrome P450 2C9 (Homo sapiens) (UniProt P11712); assay: qHTS Assay for Inhibitors and Substrates of Cytochrome P450 2C9 (AID 883); also: potency is read from the fitted curve at half-maximal effect; nearly all actives have a fitted effect of over 60% in size
Cytochrome P450 2C9 (Homo sapiens), sequence (P11712 whole entry, looked up): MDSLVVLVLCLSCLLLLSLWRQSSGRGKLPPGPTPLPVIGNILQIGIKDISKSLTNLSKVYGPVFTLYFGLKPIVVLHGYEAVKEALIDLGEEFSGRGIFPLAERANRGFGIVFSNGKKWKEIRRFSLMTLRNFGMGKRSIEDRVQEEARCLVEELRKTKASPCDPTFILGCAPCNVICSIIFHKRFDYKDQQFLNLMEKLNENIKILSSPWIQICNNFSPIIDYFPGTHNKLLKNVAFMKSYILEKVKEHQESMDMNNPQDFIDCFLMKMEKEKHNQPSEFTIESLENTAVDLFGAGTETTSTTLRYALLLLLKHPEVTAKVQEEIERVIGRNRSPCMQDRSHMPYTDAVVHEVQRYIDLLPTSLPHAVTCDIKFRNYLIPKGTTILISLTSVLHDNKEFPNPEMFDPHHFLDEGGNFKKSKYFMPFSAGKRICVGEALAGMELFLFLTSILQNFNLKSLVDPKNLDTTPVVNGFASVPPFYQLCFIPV
Method in brief: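 Signal: luciferase luminescence reporting luciferin produced by CYP2C9. Conditions: 10nM enzyme, Luciferin-H 100uM at KM, 25mM KPO4, 37C, 60 min NADPH-driven reaction. Reference: 57uM sulphaphenazole as 100% inhibition.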

Measured: Potency

COCCN1C(=O)N[C@@H](c2ccccc2)[C@@H](C(=O)OC)[C@H]1C
inactive: [1] | [2] | [3] | [4]

COC/C=C/C1=CC2=CC(=O)C(C)(OC(=O)c3cnc4ccccc4n3)C(=O)C2=CN1C(CO)CO (stereo not drawn)
inactive: [1] | [2] | [3] | [5] | [4]

CCN1C(=O)N[C@@H](c2ccc(Br)cc2)C(C(C)=O)=C1C
inactive: [1] | [2] | [3] | [5] | [4]

COC(=O)CCCC1=CC2=C(c3ccccc3)C(=O)C(C)(OC(=O)C3CCCC3)C(=O)C2=CN1CC1CC1 (stereo not drawn)
inactive: [1] | [2] | [3] | [4]

COC(=O)C1=C(C(=O)OC)[C@@H]2N(Cc3ccccc3)c3ccccc3[C@@]23C[C@@H](C(=O)OC)N(C(=O)c2ccco2)C3=N1
inactive: [1] | [2] | [3] | [4]

COC(=O)CC1c2ccccc2C=C(C)N1C(=O)OC (stereo not drawn)
inactive: [1] | [2] | [3] | [4]

CCCCC1=CC2=C(c3ccco3)C(=O)C(C)(OC(=O)c3ccc(OC)cc3)C(=O)C2=CN1CC(C)C (stereo not drawn)
inactive: [1] | [2] | [3] | [4]

COC/C=C/C1=CC2=CC(=O)C(C)(OC(=O)c3cnc4ccccc4n3)C(=O)C2=CN1Cc1ccccc1 (stereo not drawn)
inactive: [1] | [2] | [3] | [4]

CC(C)CN1C=C2C(=O)C(C)(OC(=O)C3CCCC3)C(=O)C=C2C=C1c1ccsc1 (stereo not drawn)
inactive: [1] | [2] | [3] | [5] | [4]

COC(=O)[C@@H]1[C@@H](C)N(Cc2ccccc2)C(=O)N[C@H]1c1ccccc1
inactive: [1] | [2] | [3] | [4]

COC(=O)CCC(=O)OC1(C)C(=O)C=C2C=C(C3CC3)N(CCCCO)C=C2C1=O (stereo not drawn)
inactive: [1] | [2] | [3] | [5] | [4]

COCCN1C(=O)N[C@@H](c2ccccc2)[C@H](C(=O)OC)[C@H]1C
inactive: [1] | [2] | [3] | [5] | [4]

COC(=O)N[C@@H](c1cccc(C)c1)[C@]1(C(C)=O)CCCC1=O
inactive: [1] | [2] | [3] | [4]

COC(=O)CCCC1=CC2=C(c3ccccc3)C(=O)C(C)(OC(=O)C3CCCC3)C(=O)C2=CN1C1CC1 (stereo not drawn)
inactive: [1] | [2] | [3] | [4]

COC(=O)[C@@H]1[C@H](CCc2ccccc2)NC(=O)N(Cc2ccccc2)[C@H]1C
inactive: [1] | [2] | [3] | [4]

O=C1c2cc(Br)ccc2O[C@@H](c2ccc3c(c2)OCO3)[C@@H]1O
inactive: [1] | [2] | [3] | [4]

Cc1ccccc1Nc1oc(-c2ccccc2)nc1-c1ccc(C(F)(F)F)cc1
inactive: [1] | [2] | [3] | [4]

CCO[C@H](c1cc(OC)cc([N+](=O)[O-])c1OC)[C@H](C)C=CCC(=O)OC
inactive: [1] | [2] | [3] | [5] | [4]

CCCCc1nc2c(c3c1C[C@H](C)OC3)CN(C(=O)N[C@@H](C)c1ccccc1)CC2
inactive: [1] | [2] | [3] | [5] | [4]

CCCCC1=CC2=C(c3ccco3)C(=O)C(C)(OC(=O)c3ccc(OC)cc3)C(=O)C2=CN1c1ccccc1 (stereo not drawn)
inactive: [1] | [2] | [3] | [4]

CCN1C(=O)N[C@@H](c2ccccc2)[C@H](C(C)=O)[C@H]1C
inactive: [1] | [2] | [3] | [4]

CCN1C(=O)NC(c2ccc(Br)cc2)C(C(=O)OC)=C1C (stereo not drawn)
inactive: [1] | [2] | [3] | [4]

CCOC(=O)CN1C(=O)N[C@@H](c2cccc(F)c2)C(C(=O)OC)=C1C
inactive: [1] | [2] | [3] | [4]

CC(=O)Nc1ccc2nc3c(=O)[nH]c(=O)[nH]c3nc2c1
inactive: [6]

O=C(NCc1ccccc1)[C@H]1C[C@@H]1[C@H](NP(=O)(c1ccccc1)c1ccccc1)c1ccccc1
inactive: [7] | [8]

C[C@@H](C(=O)NCc1nc2ccccc2[nH]1)[C@@H]1C[C@@]1(C)[C@@H](NC(=O)OCc1ccccc1)c1ccccc1
inactive: [7] | [8] | [9]

CCC/C=C(\CCC)C(NC(=O)c1ccc(C(=O)OC)cc1)c1ccc(C(=O)OC)cc1 (stereo not drawn)
inactive: [7] | [9]
active: [10] 2 µM
